Our source for the composite z-score and z-score values is PubChem BioAssay.

Experiment [1] concerns Plasmodium falciparum Sir2 (PF13_0152, Sir2A). Description: pfSir2 binders on small-molecule microarrays, primary screen, biochemical, small-molecule microarray, 635 nm fluorescence (AID 1098).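 Further: score merges spot fluorescence intensity with its signal-to-noise ratio.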 The settings on record: small-molecule microarray binding, fluorescence 635 nm; higher = more signal.
Experiment [2] can be described thus: small-molecule microarray binders of probe aDKK1, primary screen, biochemical, biotinylated probe, 635/667 nm fluorescence (AID 1099).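 Further: score merges 667nm spot fluorescence with signal to noise across triplicate slides; reference of the scale not given here.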 As to conditions: higher = more signal.
Experiment [3] in a line: small-molecule microarray binders of probe aCHRDL2, primary screen, biochemical, biotinylated probe, 635/667 nm fluorescence (AID 1100). As to conditions: higher = more signal.
Experiment [4] in a line: splicing luciferase reporter signal modulators, primary screen, spliceosome inhibition project, cell-based, HEK293, splice +/- reporter (AID 1101).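 Further: HEK293 cells carrying a splicing-competent luciferase reporter gene; test concentration not given here.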 The settings on record: luminescence, 24 h, higher = more signal, called active from +8 up or from −8 down. (In general: In a reporter assay the amount or activity of a reporter protein is the signal.)
Experiment [5] deals with Fibroblast growth factor 10 (Homo sapiens) (UniProt O15520). Description: FGF10 binders on small-molecule microarrays, primary screen, biochemical, small-molecule microarray, 635 nm fluorescence (AID 1102). The settings on record: FGF10 binding, fluorescence 635 nm, higher = more signal.
Experiment [6] has as its system glycogen synthase kinase-3 (GSK3A per assay name; protocol says GSK3B). Description: GSK3 binders on small-molecule microarrays, primary screen, biochemical, small-molecule microarray, 635 nm fluorescence, GSK3A (AID 1103). Further: the record names both GSK3A and GSK3B. As to conditions: small-molecule microarray binding, fluorescence 635 nm; higher = more signal.
For experiment [7], the target named is Epidermal growth factor receptor (Homo sapiens) (UniProt P00533). Description: EGFR binders on small-molecule microarrays, primary screen, biochemical, small-molecule microarray, 635 nm fluorescence (AID 1104).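 Further: score merges 667 nm emission intensity with spot signal to noise over triplicate slides.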 The settings on record: EGFR binding, higher = more signal.
The target of experiment [8] is Follistatin-related protein 3 (Homo sapiens) (UniProt O95633). Description: FSTL3 binders on small-molecule microarrays, primary screen, biochemical, small-molecule microarray, 635 nm fluorescence (AID 1105).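 Further: score merges emission near 667 nm and signal to noise per printed spot across three slides.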 As to conditions: FSTL3 binding, higher = more signal.
Experiment [9] deals with Dickkopf-related protein 1 (Homo sapiens) (UniProt O94907). Description: DKK1 binders on small-molecule microarrays, primary screen, biochemical, small-molecule microarray, 635 nm fluorescence scan (AID 1106).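 Further: score merges emission near 667 nm with signal to noise over three replicate slides.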 The settings on record: DKK1 binding, higher = more signal.
Experiment [10] relates to Inhibin beta A chain (activin A). Description: INHBA (activin A) binders on microarrays, primary screen, biochemical, small-molecule microarray, 635 nm fluorescence scan (AID 1107).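 Further: mouse activin A protein probed at 4.33 µg/mL on printed slides; score merges bound-protein fluorescence near 667 nm with spot signal-to-noise.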 As to conditions: small-molecule microarray binding, higher = more signal.

Active and inactive are the calls of the source.

Sequence of Fibroblast growth factor 10 (Homo sapiens) (O15520 whole entry, looked up): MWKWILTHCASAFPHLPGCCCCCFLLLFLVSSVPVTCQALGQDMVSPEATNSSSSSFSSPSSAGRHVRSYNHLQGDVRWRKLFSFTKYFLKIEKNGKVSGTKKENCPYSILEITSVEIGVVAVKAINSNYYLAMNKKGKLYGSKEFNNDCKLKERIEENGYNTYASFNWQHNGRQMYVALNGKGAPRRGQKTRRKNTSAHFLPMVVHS
Sequence of Follistatin-related protein 3 (Homo sapiens) (O95633 whole entry, looked up): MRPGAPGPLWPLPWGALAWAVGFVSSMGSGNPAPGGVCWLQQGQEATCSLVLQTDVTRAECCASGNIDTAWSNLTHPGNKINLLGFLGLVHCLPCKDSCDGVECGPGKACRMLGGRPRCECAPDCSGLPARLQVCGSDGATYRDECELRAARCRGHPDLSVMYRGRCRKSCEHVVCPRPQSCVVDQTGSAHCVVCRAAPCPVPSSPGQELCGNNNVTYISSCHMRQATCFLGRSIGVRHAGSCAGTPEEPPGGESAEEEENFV
Sequence of Dickkopf-related protein 1 (Homo sapiens) (O94907 whole entry, looked up): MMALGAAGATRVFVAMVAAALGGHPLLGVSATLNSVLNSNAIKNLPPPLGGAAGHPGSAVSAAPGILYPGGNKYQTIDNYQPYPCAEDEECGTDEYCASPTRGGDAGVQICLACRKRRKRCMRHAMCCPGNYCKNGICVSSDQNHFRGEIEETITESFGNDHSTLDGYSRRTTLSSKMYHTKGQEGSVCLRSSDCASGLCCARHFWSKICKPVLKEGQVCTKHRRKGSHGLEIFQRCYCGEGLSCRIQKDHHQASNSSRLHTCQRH
Sequence of Epidermal growth factor receptor (Homo sapiens) (P00533 whole entry, looked up): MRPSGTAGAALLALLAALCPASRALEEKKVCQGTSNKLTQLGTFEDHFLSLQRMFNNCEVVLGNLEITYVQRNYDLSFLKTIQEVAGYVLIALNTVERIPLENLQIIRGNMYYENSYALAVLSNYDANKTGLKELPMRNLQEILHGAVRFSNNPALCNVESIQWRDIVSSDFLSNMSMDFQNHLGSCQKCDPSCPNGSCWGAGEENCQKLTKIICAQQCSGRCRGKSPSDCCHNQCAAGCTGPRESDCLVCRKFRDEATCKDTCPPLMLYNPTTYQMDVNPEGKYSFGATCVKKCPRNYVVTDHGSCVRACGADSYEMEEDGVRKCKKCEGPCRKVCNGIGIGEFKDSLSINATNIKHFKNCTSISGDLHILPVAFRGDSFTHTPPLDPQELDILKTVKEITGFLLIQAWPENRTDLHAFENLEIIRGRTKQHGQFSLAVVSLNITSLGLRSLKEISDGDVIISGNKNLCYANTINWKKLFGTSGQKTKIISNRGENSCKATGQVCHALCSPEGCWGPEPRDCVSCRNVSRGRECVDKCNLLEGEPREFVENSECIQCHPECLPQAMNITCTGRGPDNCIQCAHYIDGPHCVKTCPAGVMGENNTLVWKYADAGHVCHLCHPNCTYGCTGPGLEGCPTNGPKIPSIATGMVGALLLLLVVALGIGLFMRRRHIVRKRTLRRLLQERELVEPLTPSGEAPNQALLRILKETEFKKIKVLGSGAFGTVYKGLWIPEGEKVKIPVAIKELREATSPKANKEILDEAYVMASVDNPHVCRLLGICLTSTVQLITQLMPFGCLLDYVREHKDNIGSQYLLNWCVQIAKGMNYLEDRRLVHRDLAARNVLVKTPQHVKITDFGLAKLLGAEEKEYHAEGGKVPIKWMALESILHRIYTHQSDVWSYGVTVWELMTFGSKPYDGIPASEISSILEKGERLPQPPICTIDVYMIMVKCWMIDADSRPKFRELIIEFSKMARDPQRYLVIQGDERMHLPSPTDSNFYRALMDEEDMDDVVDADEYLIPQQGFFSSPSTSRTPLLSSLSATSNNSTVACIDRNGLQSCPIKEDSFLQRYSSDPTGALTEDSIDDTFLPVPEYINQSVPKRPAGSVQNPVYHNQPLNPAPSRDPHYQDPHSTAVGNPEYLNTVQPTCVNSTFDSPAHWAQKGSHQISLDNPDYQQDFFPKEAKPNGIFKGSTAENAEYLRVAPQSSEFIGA

Regarding `COc1ccc([Si](C)(C)[C@H]2[C@H](CC(=O)N3Cc4ccccc4C[C@H]3CO)O[C@@]3(C(=O)N(Cc4cccc(I)c4)c4ccccc43)[C@@H]2C)cc1`, the composite z-score in experiment [1] was 0.391; in experiment [2] it was -0.29; in [3], -0.162; in [5] it was 1.15; in experiment [6] it was 0.346; in experiment [7], 1.4. For the same molecule, the values for the composite z-score in [8], in experiment [9] and in experiment [10] were 1.36, 1.57 and 1.76, respectively. The z-score in experiment [4] was -1.73 (inactive).

Consider `COC(=O)[C@@]1(Cc2ccc(OC)cc2)[C@H]2c3cc(C(=O)N4CCCC4)n(C[C@H](O)CO)c3C[C@H]2CN1C(=O)c1ccccc1`, for which the composite z-score in [1] was 1.06; in [2] it was 0.642; in [3] it was 0.913; in [5], 0.974; in [6], -0.681; in experiment [7], -0.352. Moreover, the figures for the composite z-score in experiment [8], in experiment [9] and in [10] were -0.519, -0.385 and 0.903, respectively. Further, in [4], the z-score was 1.19 (inactive).

As for `O=C1O[C@H](c2ccccc2)[C@H](c2ccccc2)N2[C@H]1[C@@H](C(=O)N1CCCCCCC1)[C@]1(C(=O)Nc3ccc(C#CC4=CCCCC4)cc31)[C@H]2c1ccc(O)cc1`, the composite z-score was determined as 2.14 in [1]; 3.14 in experiment [2]; 1.72 in [3]; 1.67 in [5]; 1.5 in experiment [6]; 2.04 in [7]. Further, the composite z-score amounted to 1.69 in experiment [8], 2.71 in experiment [9] and 2.04 in experiment [10]. The z-score in experiment [4] was -0.944 (inactive).

For the molecule `Cc1ccc(N2C(=O)c3ccccc3[C@@H](C(=O)NC(C)C)[C@@H]2c2ccc(CO)cc2)nc1`, the composite z-score is 1.87 in [1]; 0.167 in experiment [2]; 0.61 in experiment [3]; 0.121 in experiment [5]; -0.0399 in [6]; -0.416 in experiment [7]. Also, the composite z-score in experiment [8] is -0.64; in experiment [9], -0.32; in experiment [10] it was 0.726. Besides, the z-score in experiment [4] is 0.245 (inactive).

Consider `COCCOC(=O)N1C(=O)[C@@]2(c3cc(C#Cc4ccc(OC)cc4)ccc31)[C@H](c1ccc(OCCO)cc1)N1[C@H](c3ccccc3)[C@H](c3ccccc3)OC(=O)[C@H]1[C@@H]2C(=O)N1CCc2cc(OC)c(OC)cc2C1`, for which the composite z-score was 1.41 in experiment [1]; -0.126 in experiment [2]; -0.227 in experiment [3]; 0.812 in [5]; 1.12 in experiment [6]; 0.463 in experiment [7]. Moreover, the values for the composite z-score in experiment [8], in experiment [9] and in experiment [10] were 1.3, 0.435 and 0.273, respectively. Besides, the z-score in experiment [4] is -0.355 (inactive).

Take `Cc1ccc(S[C@]2(C(=O)NCCCN(C)C)CC(=O)N(C(C)C)[C@@H]2c2ccc(CO)cc2I)cc1`: the composite z-score in [1] was 1.37; in experiment [2], 0.17; in experiment [3], 0.789; in experiment [5] it was -0.238; in [6] it was -0.627; in experiment [7], -0.228. The values for the composite z-score in experiment [8], in experiment [9] and in experiment [10] were -0.137, -0.827 and 1.1, respectively. Also, the z-score in [4] is -1.44 (inactive).

Regarding `CN1C(=O)C2C(C1=O)C1C=C(c3ccc(CO)cc3)C2C(C2CC2)N1Cc1sc2ccccc2c1Cl` (stereo not given), the composite z-score in experiment [1] was 0.924; in [2], -0.197; in experiment [3], 0.82; in experiment [5], 1.25; in experiment [6], 1.33; in experiment [7], 0.291. Further, the figures for the composite z-score in experiment [8], in experiment [9] and in [10] were 0.989, 0.473 and 0.74, respectively. In addition, the z-score in experiment [4] was 0.254 (inactive).

On to `O=C1C[C@@](C(=O)O)(c2ccc([N+](=O)[O-])cc2)[C@@H](c2ccc(CO)cc2I)N1C1CCCCC1`, for which the composite z-score in [1] is 1.24; in [2], -0.162; in experiment [3], 0.862; in [5], 1.27; in experiment [6] it was -0.428; in [7] it was 0.126. Also, the composite z-score in experiment [8] is 0.596; in experiment [9], -0.605; in [10] it was 0.775. Also, in experiment [4], the z-score was -2.72 (inactive).

For the molecule `O=C1[C@H]2C=C(Br)[C@H](C[C@@H]2OCCOCCO)[C@@]12CO2`, the composite z-score in [1] was 0.146; in experiment [2] it was -0.119; in experiment [3], -0.115; in experiment [5] it was 0.527; in experiment [6], 0.144; in experiment [7], 0.475. For the same molecule, the composite z-score was determined as 0.118 in experiment [8], 0.18 in experiment [9] and 1.02 in experiment [10]. The z-score in experiment [4] was 0.651 (inactive).

For `O=C1O[C@H](c2ccccc2)[C@H](c2ccccc2)N2[C@H]1[C@@H](C(=O)NC[C@H](O)c1ccccc1)[C@]1(C(=O)Nc3ccc(C#CC4=CCCCC4)cc31)[C@H]2c1ccc(O)cc1`, the composite z-score is 1.29 in experiment [1]; 0.137 in experiment [2]; 0.176 in experiment [3]; 1.3 in experiment [5]; 1.29 in experiment [6]; 0.57 in experiment [7]. The figures for the composite z-score in [8], in experiment [9] and in experiment [10] were 1.33, 0.542 and -0.201, respectively. Further, the z-score in [4] is -2.1 (inactive).

Take `C[C@H]1C2[C@H](Cc3ccccc3)NC(=O)[C@]23C(=O)N[C@H](Cc2ccccc2)C(=O)N[C@H](Cc2ccccc2)C(=O)NC/C=C/CCC/C=C/C3[C@@H]2O[C@]12C` (stereo not given in full): the composite z-score in experiment [1] is 1.17; in experiment [2], -0.319; in experiment [3], -0.327; in experiment [5] it was 0.398; in experiment [6], 0.309; in experiment [7] it was 0.17. Further, the composite z-score in experiment [8] worked out at 1.4; in [9] it was 0.54; in experiment [10], 0.645. Besides, in experiment [4], the z-score was -0.549 (inactive).

In the case of `CCOC1=C2C(c3ccc(C)cc3)N(S(=O)(=O)c3ccc(C)cc3)CC2n2c(=O)n(-c3ccccc3)c(=O)n2C1` (stereo not given), the composite z-score came to 0.818 in [1]; 0.579 in experiment [2]; 0.5 in experiment [3]; 1.04 in experiment [5]; 1.29 in experiment [6]; 0.559 in [7]. The figures for the composite z-score in experiment [8], in [9] and in experiment [10] were 1.26, 0.424 and 0.329, respectively. Besides, the z-score in [4] was -0.0374 (inactive).

In the case of `CC(c1ccccc1)C(O)C1C=CC2C(=O)N(c3ccccc3)C(=O)C2N1Nc1ccccc1F` (stereo not given), the composite z-score in [1] is 0.308; in experiment [2], 0.535; in experiment [3], 1.09; in experiment [5], 0.356; in experiment [6], 0.214; in experiment [7] it was -0.0346. Moreover, the composite z-score was 0.683 in [8], -0.526 in experiment [9] and 0.913 in [10]. The z-score in experiment [4] is -1.02 (inactive).
